Platelet DG rel: inhibitors of platelet dense granule secretion, primary screen, cell-based, MLPCN, human platelets. inhibition, %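 (compounds screened at 7.5 µM in platelet-rich plasma)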. AID 1663, 2009. actives 0.22% (n = 300,000). human platelet-rich plasma, SFLLRN dense granule ATP release, luminescence;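 active = mean replicate score, as percent of positive control, at or above 50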
TWEAK-Fn14 inh: inhibitors of TWEAK-Fn14 signaling, primary screen, luciferase reporter cells, uHTS; actives 2% (n = 360,000); inhibition, % at 10 µM; TWEAK-stimulated Fn14 reporter cells, luciferase luminescence, 8 h; in the data active = inhibition above about 50%
C8 TRAIL sens: viability loss with TRAIL in NB7+C8 cells, primary screen, TRAIL sensitizer project, cell-based, ATPlite luminescence; actives 1% (n = 360,000); AID 624354, 2012; inhibition (viability loss, TRAIL sensitization), % at 10 µM;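 active = compounds causing at least 50% loss of cell viability in the single-dose screen, relative to plate controls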
PPC-1+TRAIL kill: compounds killing PPC-1 cancer cells with TRAIL present, primary screen, TRAIL potentiator project, ATPLite luminescence, uHTS. PPC-1 cells + TRAIL, ATPLite viability luminescence. cell killing (% activity), % at 4 µM or 5 µM. actives 0.41% (n = 220,000);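 active = cell killing above 50% in the first pass at 4 µM, then a duplicate retest at 5 µM averaging 50% or more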;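 note: plate controls were cells with TRAIL plus DMSO for no effect and medium-only wells lacking cells for full effect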
TROY NFkB inh: inhibitors of TROY-driven NF-kB signaling, primary screen, Q293 LMP1-TROYcd cells, NF-kB luciferase, uHTS. Q293 LMP1-TROYcd NF-kB luciferase reporter, 4 h. inhibition, % at 10 µM. actives 0.98% (n = 360,000);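 active = compounds whose plate-normalised and pattern-corrected inhibition of the luciferase reporter signal at the single screening dose is 50% or more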
HSP90 refold inh: HSP90 inhibitors, primary screen, cell lysate, luminescence | Heat shock protein HSP 90 (rabbit reticulocyte lysate; luciferase refolding) | inhibition, % at 5.6 µM | Rabbit reticulocyte lysate, luciferase refolding luminescence, 3 h | actives 0.91% (n = 290,000);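 active = inhibition above the screen-wide mean plus 3 SD, computed separately per campaign, cut at about 16% in these data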;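 note: 0% = DMSO wells and 100% = 60 µM geldanamycin wells; inhibitors lower the luminescence because luciferase stays unfolded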
* hit, by the source's call; / = no result given. Hits are enriched below; roughly 3.5% of the tested compounds scored in any of these assays.

SMILES	Platelet DG rel	TWEAK-Fn14 inh	C8 TRAIL sens	PPC-1+TRAIL kill	TROY NFkB inh	HSP90 refold inh
CC1(C)Cc2nc3oc4c(SCC(N)=O)ncnc4c3cc2CO1	6	0	-8	3	-22	4
CS(=O)(=O)c1ccc(C(=O)NCCN2C(=O)S/C(=C\c3cccnc3)C2=O)cc1[N+](=O)[O-]	-7	83*	-10	24	15	1
COc1cccc(C(=O)Nc2cc(OC)ccc2NC(=O)c2ccco2)c1	-13	56*	3	/	-26	-2
O=C(O)/C=C/c1cn(Cc2ccccc2)nc1-c1ccccc1	7	-9	-14	10	-10	-1
COc1ccc(S(=O)(=O)NC(C)C(=O)Nc2ccc3c(c2)OCCO3)cc1OC (centres undefined)	-3	75*	-8	/	8	-4
O=C(O)C1C2CCC(O2)C1C(=O)Nc1ccccc1Br (centres undefined)	8	-7	-18	/	17	-8
O=C(Nc1cccc([N+](=O)[O-])c1)c1cc2ccccc2cc1O	-10	83*	60*	28	12	-3
C=CC[C@H](CC(=O)N(CCO)Cc1ccccc1)C(=O)N[C@H](COC(=O)[C@@H](CC=C)Cc1ccc(F)cc1)Cc1c[nH]c2ccccc12	/	60*	10	/	40	/
COc1ccc(/C=C/C(=O)c2cc(F)ccc2OC(=O)c2ccccc2OC)cc1OC	-4	77*	-37	/	55*	3
O=C(CCN1C(=O)C2CCCCC2C1=O)Nc1nc2ccc(F)cc2s1 (centres undefined)	/	72*	2	/	73*	/
Cc1ccc(/C=C/C(=O)N2CCc3ccccc32)o1	10	10	17	0	-5	2
Cc1ccc(S(=O)(=O)N2CC(=O)Nc3ccccc32)c(C)c1NS(C)(=O)=O	-2	-4	-4	/	6	4
Cc1cccc2cc3c(N)c(C(=O)Nc4ccc(N5CCOCC5)cc4)sc3nc12	-3	58*	29	22	51*	-2
COc1ccc(C(C(=O)NC2CCCC2)N(C(=O)c2snc(-c3ccc(F)cc3)c2N)c2ccc(OC)cc2)cc1 (centres undefined)	-4	-11	-7	15	-49	1
COc1ccc(C(=O)Nc2ccccc2C(=O)Nc2cccnc2)cc1	64*	-16	53*	/	-49	-4
COCCn1c(SCC(=O)NNC(=O)c2ccccc2)nc2ccccc2c1=O	7	1	-2	-38	80*	-1
COc1cccc(C2C3=C(CCCC3=O)NC3=C2C(=O)c2ccccc23)c1 (centres undefined)	-13	/	/	/	/	-2
c1ccc(CSc2ccc(-c3cccs3)nn2)nc1	-3	-5	13	22	-47	-5
O=C(Nc1ccccc1Cc1ccccc1)c1ccccc1NS(=O)(=O)c1ccc(Cl)s1	6	58*	42	42	68*	-4
CC(C)CC(/C(O)=C(\C#N)c1nc2ccccc2[nH]1)N1C(=O)c2ccccc2C1=O (centres undefined)	-2	16	65*	0	15	10
c1nc(NCc2ccc3c(c2)OCO3)c2cc(-c3ccc4c(c3)OCCO4)ccc2n1	/	-10	-2	/	21	/
O=C(/C=C/c1ccc(Br)cc1)c1ccc(NC2=NCCCS2)cc1	0	59*	25	36	-14	10
Cc1ccc(-n2c(C)cc(/C=c3/sc4nc5ccccc5n4c3=O)c2C)cc1	61*	/	/	-6	/	1
CCc1nc2ccc(C(=O)NCCC(C)C)cn2c1N(CC)CCOC	/	0	-5	/	-5	/
N#Cc1ccccc1OCC(=O)N1CCN(S(=O)(=O)c2ccc(Cl)cc2)CC1	/	11	16	/	-11	/
O=Cc1ccc(O)c2ncccc12	-4	17	56*	12	-12	6
O=C(CCN1C(=O)S/C(=C\C=C\c2ccccc2)C1=O)Nc1ccc(O)cc1	-3	58*	24	/	-6	2
